We go through 53 compounds from PubChem BioAssay AID1851 (National Center for Advancing Translational Sciences (NCATS), 2009).

Screen size: about 16,000 compounds; about 5,800 (36%) were called active. About 23% were inconclusive and are not listed. This is one part of the list. A number with no mark means an inactive call. The call rests on the fitted dose curve; in most records, active means well fitted curve in the direction sought with a large enough effect; inconclusive means small, poorly fitted or top-dose-only effect, or effect the other way; inactive means no such curve, though single readings can be large or run the other way.
On the % scale 0 is the no-effect control and ±100 the full control effect.

Sequence of Cytochrome P450 2C19 (Homo sapiens) (P33261 whole entry, looked up): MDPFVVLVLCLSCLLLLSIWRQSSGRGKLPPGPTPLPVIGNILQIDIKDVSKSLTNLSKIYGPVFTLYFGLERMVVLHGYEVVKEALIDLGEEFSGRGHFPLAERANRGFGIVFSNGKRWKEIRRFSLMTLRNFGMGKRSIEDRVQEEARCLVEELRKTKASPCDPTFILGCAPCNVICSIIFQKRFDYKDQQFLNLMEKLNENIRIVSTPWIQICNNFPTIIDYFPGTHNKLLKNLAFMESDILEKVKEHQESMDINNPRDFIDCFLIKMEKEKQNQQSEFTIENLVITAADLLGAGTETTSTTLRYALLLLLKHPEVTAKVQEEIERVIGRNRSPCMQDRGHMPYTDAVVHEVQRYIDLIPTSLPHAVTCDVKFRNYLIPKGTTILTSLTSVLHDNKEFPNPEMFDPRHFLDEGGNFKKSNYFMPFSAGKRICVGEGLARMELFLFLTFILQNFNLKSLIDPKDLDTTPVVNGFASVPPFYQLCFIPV

This assay concerns the target Cytochrome P450 2C19 (Homo sapiens) (UniProt P33261). Kind of assay: Cytochrome panel assay with activity outcomes. Conditions: recombinant CYP, pro-luciferin dealkylation, luminescence, p450-cyp2c19; series mostly up to 57.1 µM; activity, negative = inhibition: at the top concentration.
For orientation: AC50 means the concentration at which the activity in the assay is half-maximal. `Cc1nc(SCC(=O)Nc2ccc3c(c2)OCCO3)c2oc3ccccc3c2n1`: the AC50 is 0.562 µM (active).
Still for that read-out and setting: for `O=S(=O)(c1ccccc1)N1CCC[C@@]2(CCN(c3cccc(-c4ccccc4)c3)C2)C1` the value was “inactive”.
Take `Cc1cc2ccccc2nc1SCC(=O)Nc1nc(-c2ccccc2)cs1`: the “activity, negative = inhibition” value was -7.04%.
On to `Cc1cccc(C(=O)N2CCN(c3ccc([N+](=O)[O-])c(NCc4ccco4)c3)CC2)c1`, for which the AC50 was 7.94 µM (active).
Regarding `CC1(C)OCC([C@H](O)C2=CCCCC2=O)CO1`, the activity, negative = inhibition was 2.21% [at 11.4 µM].
Consider `COc1ccc(O[C@H]2C=C[C@@H](c3ccccc3)O[C@H]2COC(=O)CC/C(C)=N\OC[C@@H](O)[C@H]2O[C@H]3OC(C)(C)O[C@H]3[C@@H]2O)cc1`, for which the AC50 is 0.00501 µM (active).
Take `CN(C)[C@H]1C(=O)C(C(=O)NCN2CCCC2)=C(O)[C@]2(O)C(=O)C3=C(O)c4c(O)cccc4[C@](C)(O)[C@H]3C[C@H]12`: the activity, negative = inhibition is -26.1% [at 11.4 µM].
For the compound `COc1ccc(O[C@H]2C=C[C@@H](c3ccccc3)O[C@H]2COC(=O)CC/C(C)=N/O[C@@H]2O[C@H](COC(C)=O)[C@H](OC(C)=O)[C@H](OC(C)=O)[C@H]2OC(C)=O)cc1`, the AC50 was 1.58 µM (active).
For the compound `CC(C)NC[C@@H](O)COc1ccccc1-n1cccc1`, the “activity, negative = inhibition” value was -27.9%.
On the same count and under the same terms, for `Nc1ncnc2c1nc(Br)n2[C@@H]1O[C@H]2COP(=O)(O)O[C@@H]2[C@H]1O` the value was 10.5%; for `Cn1c(=O)c(-c2ccc(Cl)cc2)nc2cnc(Oc3ccccc3)nc21`, 5.73%.
Take `NNC(=O)c1ccc[n+](CCc2ccccc2)c1`: the activity, negative = inhibition was -21.6% [at 11.4 µM].
For `C=CC[C@H](N)C(=O)O`, the “activity, negative = inhibition” value was 16.6%.
On the same count and under the same terms, for `COc1ccc(-c2nc3cnc(N4CCOCC4)nc3n(C[C@H]3CCCO3)c2=O)cc1` the value was -19.7%.
Still for that read-out and setting: for `COc1ccc(C(=O)N2CCC3(CC2)CN(C(=O)Nc2cccc(C#N)c2)C3)cc1` the value was 19.4%; for `CN(c1ccc(C(=O)NCc2ccccn2)cc1)S(C)(=O)=O`, 3.47%.
Take `CO/N=C(/CNC(=O)c1ccc(Cl)cc1Cl)c1ccc(Cl)cc1`: the AC50 was 0.398 µM (active).
The same measure, in the same setting: for `FC(F)(F)c1ccccc1-c1cncnc1NCCc1cnc[nH]1` the value was 0.01 µM (active).
Regarding `COc1ccc2nc(SCC(=O)NN)cc(C)c2c1`, the “activity, negative = inhibition” value was -56.5%.
On to `Cc1ccc(NCCC(=O)c2ccc(Cl)cc2)cc1C`, for which the AC50 is 1.26 µM (active).
Same read-out and setting: for `O=c1[nH]n(-c2cccc3cccnc23)c(=O)c2ccccc12` the value was 11.2 µM (active).
As for `CS(=O)(=O)c1ccc(/C=N\NC(N)=S)cc1`, the activity, negative = inhibition is -0.291% [at 11.4 µM].
Still for that read-out and setting: for `N[C@@H](CSCc1ccccc1)C(=O)O` the value was -4.77% [at 11.4 µM].
Turning to `COc1ccc(O[C@H]2C=C[C@@H](c3ccccc3)O[C@H]2COC(=O)CC/C(C)=N/OCC[C@@H]2C=C[C@H](OC(C)=O)[C@H](COC(C)=O)O2)cc1`, the AC50 is 0.398 µM (active).
On to `CC(C)=NNc1ncnc2nc[nH]c12`, for which the activity, negative = inhibition is 43.1% [at 11.4 µM].
Take `CN(C)Cc1cc(Cl)c(O)c(CN(C)C)c1`: the activity, negative = inhibition was 2.46% [at 11.4 µM].
The same measure, in the same setting: for `O=C(CSc1nc2ccccc2s1)c1sc2sc3ccccc3[n+]2c1O` the value was -17.6% [at 11.4 µM]; for `CCOc1ccccc1/C=C(\C#N)C(N)=O`, -18.7% [at 11.4 µM]; for `CNC[C@@H](SC)c1ccc(O)c(O)c1`, -19% [at 11.4 µM].
With `COc1ccc(O[C@H]2C=C[C@@H](c3ccccc3)O[C@H]2COC(=O)CC/C(C)=N\O[C@@H](C)c2cc(-c3c(C)cc(C)cc3C)no2)cc1`, the AC50 is 0.1 µM (active).
Still for that read-out and setting: for `COc1ccc(O[C@H]2C=C[C@@H](c3ccccc3)O[C@H]2CO/N=C\C[C@@H]2C=C[C@H](OC(C)=O)[C@H](COC(C)=O)O2)cc1` the value was 0.794 µM (active).
As for `Cc1cccc(CNc2ncncc2-c2ccccc2Cl)c1`, the AC50 was 1 µM (active).
On the same count and under the same terms, for `CN(C)c1ccc(-c2nc(NCCc3cnc[nH]3)c3ccccc3n2)cc1` the value was 1.58 µM (active); for `Cc1ccc(NC2=NC(c3ccccc3)n3c(nc(C)cc3=O)N2)c(C)c1` (stereo not drawn), 14.1 µM (active).
As for `CO[C@H]1C[C@@H](O[C@@H]2[C@H](C)[C@H](O[C@@H]3O[C@@H](C)C[C@@H](N(C)C)[C@@H]3O)[C@H](C)C[C@]3(CO3)C(=O)[C@H](C)[C@H](O)[C@H](C)[C@H](C)OC(=O)[C@@H]2C)O[C@@H](C)[C@H]1O`, the activity, negative = inhibition was -29.6% [at 25.6 µM].
Still for that read-out and setting: for `O=C1[C@@H]2[C@H]3[C@H](O)[C@H](O)C/C(=N/OCc4ccccc4)[C@H]3CC[C@H]2C(=O)N1c1ccc(F)cc1F` the value was -4.38% [at 11.4 µM]; for `N=C(N)C(N=Nc1ccccc1)C(=N)N` (stereo not drawn), -2.71% [at 11.4 µM].
As to `CNc1cc(-c2c(C)noc2C)ncn1`, the “activity, negative = inhibition” value is -0.312%.
With `COc1ccc(O[C@H]2C=C[C@@H](c3ccccc3)O[C@H]2CO/N=C2/[C@H]3O[C@@H]3[C@@H](O)[C@H]3[C@H]2CCn2c(=O)n(-c4ccccc4)c(=O)n23)cc1`, the AC50 was 2.51 µM (active).
For `COc1ccc(O[C@H]2C=C[C@@H](c3ccccc3)O[C@H]2CO/N=C(/C)CCC(=O)OC[C@@H]2O[C@H](c3ccccc3)C=C[C@@H]2Oc2ccc(OC)cc2)cc1`, the AC50 was 0.1 µM (active).
On to `COc1ccc(O[C@H]2C=C[C@@H](c3ccccc3)O[C@H]2COC(=O)N2CCCCC2)cc1`, for which the AC50 is 0.501 µM (active).
As for `C[C@H]1CCCC=CC2C[C@H](OC(=O)CN(C)C)C[C@@H]2[C@@H](O)/C=C\C(=O)O1` (stereo partly drawn), the activity, negative = inhibition was 8.1% [at 11.4 µM].
With `CN(C)Cc1cc(C(C)(C)C)ccc1-c1ccc(C(C)(C)C)cc1CN(C)C`, the activity, negative = inhibition was 39.4% [at 11.4 µM].
On to `O=C1COc2ccccc2CN1`, for which the “activity, negative = inhibition” value was -13.1%.
With `CN1CCN(c2ncnc3ccc(-c4ccccc4C#N)cc23)CC1`, the “activity, negative = inhibition” value is -12.2%.
The same measure, in the same setting: for `COc1ccc(C(=O)N2CCCCC2)cc1S(=O)(=O)Nc1ccccc1` the value was -27.1%; for `NC(N)=N/N=C(/c1ccccc1)c1ccc(O)cc1O`, -16.1% [at 11.4 µM].
On to `O=C(/C=C/c1ccccc1)NC(NC(=S)Nc1ccc(Cl)cc1)C(Cl)(Cl)Cl` (stereo not drawn), for which the AC50 was 3.55 µM (active).
Still for that read-out and setting: for `CC1CSc2nc3sc4c(c3c(=O)n21)CCCC4` (stereo not drawn) the value was 15.8 µM (active).
For `CCOC(=O)c1ccc(Nc2nc(-c3cccnc3)nc3ccccc23)cc1`, the AC50 is 3.55 µM (active).
Turning to `O=C(COc1ccc2ccccc2c1)Nc1ccc(Cc2ccncc2)cc1`, the AC50 was 0.178 µM (active).
Consider `O=S1(=O)N[C@H]2CC[C@@H]3NS(=O)(=O)N[C@H]4CC[C@H](N1)N4S(=O)(=O)N23`, for which the activity, negative = inhibition is 11.2% [at 11.4 µM].
On to `CC(C)(C)CC(C)(C)c1ccc(O)c(C[N+](C)(C)[O-])c1`, for which the activity, negative = inhibition is -6.26% [at 11.4 µM].
